# Reference: PubChem BioAssay (Tox21)
# A number with no mark means an inactive call. Results filed as inconclusive are left out. Where a call stands in place of a potency, no number is given. Active and inactive are the calls of the source. Unless noted, the call rests on the fitted dose curve.
# Columns and labels:
# [1] = G protein-coupled receptor (GPCR) small molecule agonists, calcium flux assay: HEK293 wild type cell line counter screen (AID 1920065)
# In short: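 Agonist mode; 18 h seeding at 37 C, 1 h dye load at 37 C; compounds pinned from DMSO, ATP as positive control; kinetic fluorescence 480/540 nm, 3 min, 1 s reads; 15 concentrations, triplicate.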
# [2] = p53 small molecule agonists, cell-based qHTS assay with human liver microsomes (AID 1963577);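 further: p53 response element beta-lactamase reporter cells with liver microsomes plus NADPH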
# In short: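 Metabolically competent format: test substances, human liver microsomes and NADPH (both 0.5 mg/mL final) incubated with p53RE-bla cells 16 h at 37 C. Beta-lactamase reporter signal then quantified by fluorescence.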
# [3] = p53 small molecule agonists, cell-based qHTS assay with rat liver microsomes (AID 1963578)
# In short: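 Each plate received p53RE-bla cells, then compound, then rat liver microsomes and NADPH (both 0.5 mg/mL final). Plates were held 16 h at 37 C, and beta-lactamase activity was detected with LiveBLAzer over 2 h.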
# [4] = p53 small molecule agonists, cell-based qHTS assay with human liver microsomes: qHTS cell viability counter screen (AID 1963579); further: nearly all actives have a fitted effect of over 45% in size; further: potency means the concentration at half of the fitted maximal effect
# In short: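 Tox21 library compounds, delivered from DMSO stocks, were tested on p53RE-bla cells together with 0.5 mg/mL human liver microsomes and 0.5 mg/mL NADPH (final) over 16 h at 37 C; CellTiter-Glo luminescence served as the cytotoxicity measure.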
# [5] = p53 small molecule agonists, cell-based qHTS assay with rat liver microsomes: qHTS cell viability counter screen (AID 1963580); further: nearly all actives have a fitted effect of over 45% in size; further: potency means the concentration at half of the fitted maximal effect
# In short: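 Rat liver microsome (0.5 mg/mL final) and NADPH (0.5 mg/mL final) co-incubation with compounds for 16 h at 37 C on HCT-116 p53RE-bla cells; cytotoxicity taken from intracellular ATP luminescence.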
# [6] = p53 small molecule agonists, cell-based qHTS assay: qHTS cell viability counter screen (AID 1963581); further: nearly all actives have a fitted effect of over 45% in size; further: potency means the concentration at half of the fitted maximal effect
# In short: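 Cytotoxicity read-out: ATP-based luminescence (CellTiter-Glo, 30 min RT) measured in the same wells as the p53 reporter assay, HCT-116 p53RE-bla cells, 16 h compound exposure at 37 C.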
# [7] = p53 small molecule agonists, cell-based qHTS assay (AID 1963582; active means well fitted activation curve with a large enough effect in the signal ratio in the repeat runs, not every such curve was filed as active; the % refers to the signal ratio)
# In short: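 Fluorescence intensity read-out of a beta-lactamase reporter under a p53 response element. Cells were exposed to DMSO-dissolved compounds for 16 h at 37 C, then developed with FRET substrate for 2 h at RT.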
# [8] = biological target: 5-hydroxytryptamine receptor 2A (Homo sapiens) (UniProt P28223); test: 5-hydroxytryptamine receptor 2A (HTR2A) small molecule antagonists, cell-based qHTS assay (AID 1963586); further: nearly all actives have a fitted effect of over 45% in size
# Sequence of 5-hydroxytryptamine receptor 2A (Homo sapiens) (P28223 whole entry, looked up): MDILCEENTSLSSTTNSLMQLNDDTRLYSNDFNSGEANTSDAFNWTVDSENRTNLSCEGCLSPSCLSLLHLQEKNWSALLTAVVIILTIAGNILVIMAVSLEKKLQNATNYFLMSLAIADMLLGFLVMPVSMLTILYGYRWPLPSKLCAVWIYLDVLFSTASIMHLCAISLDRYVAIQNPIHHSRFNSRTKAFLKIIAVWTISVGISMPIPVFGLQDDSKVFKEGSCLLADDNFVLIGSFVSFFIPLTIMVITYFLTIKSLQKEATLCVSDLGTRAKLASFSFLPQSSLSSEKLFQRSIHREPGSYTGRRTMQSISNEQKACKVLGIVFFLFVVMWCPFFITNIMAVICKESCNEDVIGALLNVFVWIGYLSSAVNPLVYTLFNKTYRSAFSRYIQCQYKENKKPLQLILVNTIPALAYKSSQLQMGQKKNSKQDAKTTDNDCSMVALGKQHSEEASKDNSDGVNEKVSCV
# In short: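 CHO cells stably expressing human HTR2A were plated for 18 h at 37 C, then loaded with calcium dye for 1 h. Compounds were preincubated 5 min at room temperature before DOI (4 nM solution) was added. Kinetic fluorescence was read for 3 min.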
# [9] = biological target: 5-hydroxytryptamine receptor 2A (Homo sapiens) (UniProt P28223); test: 5-hydroxytryptamine receptor 2A (HTR2A) small molecule agonists, cell-based qHTS assay (AID 1963587); further: nearly all actives have a fitted effect of over 30% in size
# In short: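 Kinetic calcium-flux fluorescence (2 min, 1 sec intervals) after compound addition in agonist mode. HTR2A-CHO cells were cultured 18 h, then dye-loaded 1 h at 37 C.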
# [10] = biological target: Muscarinic acetylcholine receptor M1 (Homo sapiens) (UniProt P11229); test: Cholinergic receptor muscarinic 1 (CHRM1) small molecule antagonists, cell-based qHTS assay (AID 1963588); further: nearly all actives have a fitted effect of over 40% in size
# Sequence of Muscarinic acetylcholine receptor M1 (Homo sapiens) (P11229 whole entry, looked up): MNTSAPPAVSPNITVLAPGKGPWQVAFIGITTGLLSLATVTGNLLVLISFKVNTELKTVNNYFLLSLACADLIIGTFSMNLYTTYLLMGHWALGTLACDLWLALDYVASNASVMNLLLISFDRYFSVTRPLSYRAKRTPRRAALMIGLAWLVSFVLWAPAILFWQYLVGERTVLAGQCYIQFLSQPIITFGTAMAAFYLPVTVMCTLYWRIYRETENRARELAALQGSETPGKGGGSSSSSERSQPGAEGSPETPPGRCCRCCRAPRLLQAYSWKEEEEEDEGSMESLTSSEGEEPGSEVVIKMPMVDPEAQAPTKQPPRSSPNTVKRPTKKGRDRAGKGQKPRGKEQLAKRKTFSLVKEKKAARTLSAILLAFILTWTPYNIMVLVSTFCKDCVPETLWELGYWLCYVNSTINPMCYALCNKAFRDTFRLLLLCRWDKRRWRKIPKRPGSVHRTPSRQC
# In short: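 Compounds were tested at 15 concentrations in three independent runs. Dye-loaded CHRM1-CHO cells were exposed 5 min at room temperature before stimulation by acetylcholine added at 50nM. Intracellular calcium was read kinetically on FDSS for 3 min.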
# [11] = biological target: Muscarinic acetylcholine receptor M1 (Homo sapiens) (UniProt P11229); test: Cholinergic receptor muscarinic 1 (CHRM1) small molecule agonists, cell-based qHTS assay (AID 1963589); further: nearly all actives have a fitted effect of over 35% in size
# In short: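 Calcium flux read-out: kinetic fluorescence at 1 sec intervals after pin-tool compound addition to dye-loaded CHRM1-CHO cells (human M1). Agonist mode; 15 concentrations tested in triplicate independent runs.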
# [12] = cAMP Responsive Elements (CRE) small molecule agonists, cell-based qHTS assay (AID 1963590)
# In short: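 Beta-lactamase reporter readout: LiveBLAzer B/G FRET substrate, 2 h at room temperature, added after 3 h compound treatment of CRE-bla HEK 293T cells at 37 C/5% CO2.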
# [13] = cAMP Responsive Elements (CRE) small molecule antagonists, cell-based qHTS assay (AID 1963591; active means well fitted inhibition curve with a large enough effect in the signal ratio in the repeat runs, not every such curve was filed as active; the % refers to the signal ratio)
# In short: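 HEK293T CRE-bla; 18 h preincubation; compound pin-transfer; NKH477 0.25 uM final, 3 h, 37 C; LiveBLAzer FRET substrate 2 h RT.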
# [14] = biological target: Beta-2 adrenergic receptor (Homo sapiens) (UniProt P07550); test: Adrenergic beta2 receptor (ADRB2) small molecule antagonists, cell-based qHTS assay (AID 1963592); further: series mostly up to about 92 µM; nearly all actives have a fitted effect of over 50% in size
# Sequence of Beta-2 adrenergic receptor (Homo sapiens) (P07550 whole entry, looked up): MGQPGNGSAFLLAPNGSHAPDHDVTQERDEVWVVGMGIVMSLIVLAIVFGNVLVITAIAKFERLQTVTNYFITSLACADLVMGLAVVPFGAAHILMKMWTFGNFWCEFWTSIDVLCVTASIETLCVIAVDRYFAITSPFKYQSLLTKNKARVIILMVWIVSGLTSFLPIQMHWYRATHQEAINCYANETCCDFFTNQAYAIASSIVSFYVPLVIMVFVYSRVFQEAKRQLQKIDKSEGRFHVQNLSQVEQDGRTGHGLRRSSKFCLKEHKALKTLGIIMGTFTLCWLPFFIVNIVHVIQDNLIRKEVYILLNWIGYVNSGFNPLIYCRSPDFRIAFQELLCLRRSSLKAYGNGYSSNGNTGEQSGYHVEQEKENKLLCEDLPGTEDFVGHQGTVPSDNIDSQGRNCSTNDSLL
# In short: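 Assay format: CHO-ADRB2 cells, 18-20hr seeding at 37C/5% CO2, then compound plus 1nM isoproterenol agonist mix for 0.5hr RT. Homogeneous time-resolved fluorescence cAMP detection after 1hr, expressed as 665/615 nm ratio.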
# [15] = biological target: D(2) dopamine receptor (Homo sapiens) (UniProt P14416); test: Dopamine D2 receptor (DRD2) small molecule agonists, cell-based qHTS assay (AID 1963594); further: nearly all actives have a fitted effect of over 35% in size
# Sequence of D(2) dopamine receptor (Homo sapiens) (P14416 whole entry, looked up): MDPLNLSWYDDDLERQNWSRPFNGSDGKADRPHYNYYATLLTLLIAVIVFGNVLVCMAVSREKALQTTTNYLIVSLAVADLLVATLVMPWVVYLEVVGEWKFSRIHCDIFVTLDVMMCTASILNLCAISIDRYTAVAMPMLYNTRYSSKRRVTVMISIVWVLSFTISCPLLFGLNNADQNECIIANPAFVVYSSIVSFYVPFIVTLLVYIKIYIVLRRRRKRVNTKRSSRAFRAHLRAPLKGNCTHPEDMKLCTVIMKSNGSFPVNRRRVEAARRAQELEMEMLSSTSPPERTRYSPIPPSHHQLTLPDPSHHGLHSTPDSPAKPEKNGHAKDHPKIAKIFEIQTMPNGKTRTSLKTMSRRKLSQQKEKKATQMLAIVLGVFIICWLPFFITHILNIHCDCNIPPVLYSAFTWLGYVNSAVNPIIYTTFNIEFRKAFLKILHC
# In short: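 cAMP accumulation in DRD2-HEK293 cells measured by HTRF after 1 h detection; compounds added 10 min before NKH477 (200nM […]) forskolin-analogue stimulation, 30 min at room temperature, with Ro20-1724 present at 0.1 mM final.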
# [16] = biological target: D(2) dopamine receptor (Homo sapiens) (UniProt P14416); test: Dopamine D2 receptor (DRD2) small molecule antagonists, cell-based qHTS assay (AID 1963595; active means well fitted inhibition curve with a large enough effect in the signal ratio in the repeat runs, with a control signal flat; the % refers to the signal ratio)
# In short: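 HEK293 cells stably expressing DRD2 were preincubated with 0.1 mM Ro20-1724, then with compound for 10 min at room temperature. Cells were stimulated with 200 nM NKH477 plus 12 nM quinpirole for 30 min, and cAMP was read by HTRF.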
# [17] = biological target: KiSS-1 receptor (Homo sapiens) (UniProt Q969F8); test: Human kisspeptin (KISS1R) small molecule agonists, calcium flux assay in KISS1R-HEK293 cells (AID 1920064; active means well fitted activation curve with a large enough effect in the repeat runs)
# Sequence of KiSS-1 receptor (Homo sapiens) (Q969F8 whole entry, looked up): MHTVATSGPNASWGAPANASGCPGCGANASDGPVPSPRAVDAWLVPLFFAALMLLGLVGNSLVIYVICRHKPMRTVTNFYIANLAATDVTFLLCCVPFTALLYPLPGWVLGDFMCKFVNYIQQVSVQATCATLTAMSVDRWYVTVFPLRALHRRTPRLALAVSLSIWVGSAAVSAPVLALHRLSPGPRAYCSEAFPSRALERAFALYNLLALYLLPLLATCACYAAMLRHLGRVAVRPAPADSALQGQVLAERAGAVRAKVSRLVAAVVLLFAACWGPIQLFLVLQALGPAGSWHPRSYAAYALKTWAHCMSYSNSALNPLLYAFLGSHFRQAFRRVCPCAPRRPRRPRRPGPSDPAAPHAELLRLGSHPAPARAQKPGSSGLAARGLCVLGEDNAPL
# In short: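 Calcium flux read-out: kinetic fluorescence at Ex/Em=480/540, 1 s intervals over 3 min, after pin-tool compound addition to dye-loaded KISS1R-HEK293 cells. Fifteen concentrations, triplicates.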
# [18] = biological target: Beta-2 adrenergic receptor (Homo sapiens) (UniProt P07550); test: Adrenergic beta2 receptor (ADRB2) small molecule agonists, cell-based qHTS assay (AID 1963593);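 further: CHO cells stably overexpressing human ADRB2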
# In short: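 CHO cells stably over-expressing ADRB2 were plated overnight at 37C, then dosed with compounds plus a stimulation mix containing 100uM IBMX and 25uM Ro-20-1724 for 0.5hr at room temperature. cAMP was measured by HTRF competition, 1hr.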
Compound,Potency [1],Potency [2],Potency [3],Potency [4],Potency [5],Potency [6],Potency [7],Potency [8],Potency [9],Potency [10],Potency [11],Potency [12],Potency [13],Potency [14],Potency [15],Potency [16],Potency [17],Potency [18]
O=P(O)(O)OP(=O)(O)O,inactive,inactive,inactive,inactive,inactive,inactive,inactive,inactive,inactive,inactive,inactive,inactive,inactive,inactive,inactive,inactive,,
CCc1cc(SCc2sc(-c3ccc(C(F)(F)F)cc3)nc2CN2CCN(c3ccc(OC)cc3)CC2)ccc1OCC(=O)O,inactive,inactive,inactive,36.3 µM (active),32.4 µM (active),12.9 µM (active),,,,,inactive,,,,inactive,,inactive,
O=[N+]([O-])c1cccc(S(=O)(=O)O)c1,inactive,inactive,inactive,inactive,,inactive,,inactive,inactive,inactive,inactive,,,inactive,inactive,inactive,inactive,inactive
O=C(Nc1ccc2c(c1)Cc1ccccc1-2)C(F)(F)F,inactive,inactive,inactive,inactive,inactive,inactive,,,inactive,inactive,inactive,inactive,inactive,inactive,inactive,inactive,inactive,
c1ccc2c(c1)ccc1c3ccccc3ccc21,inactive,inactive,inactive,inactive,,inactive,,inactive,,inactive,inactive,inactive,inactive,inactive,inactive,inactive,inactive,
NNC(=O)OCc1ccccc1,inactive,,,inactive,inactive,inactive,,inactive,,inactive,inactive,inactive,inactive,inactive,inactive,inactive,inactive,
COc1ccc(CCN(C)CCCN2CCc3cc(OC)c(OC)cc3CC2=O)cc1OC,inactive,,,inactive,inactive,,,inactive,inactive,inactive,,,inactive,inactive,inactive,inactive,inactive,
O=C(O)c1ccc(S(=O)(=O)O)cc1C(=O)O,inactive,,,inactive,inactive,inactive,,,inactive,inactive,inactive,inactive,inactive,inactive,inactive,inactive,inactive,inactive
Cc1ccc([N+](=O)[O-])c(N)c1,inactive,inactive,inactive,,,inactive,inactive,inactive,inactive,inactive,inactive,inactive,inactive,inactive,inactive,inactive,inactive,inactive
